CHX counter: counter-screen hit for Shiga toxin inhibitors, cycloheximide | cell reporter, cycloheximide protein synthesis inhibition counterscreen | max response, % | 12% of 300,000 active | AID 2314; in the data active = max response mostly above about 13%, no sharp cut-off; inactive = mostly below about 14%; note: read at 38.3 µM for the half of the compounds with a filed dose
Pf growth 96h: inhibits malaria parasite growth, 96 h; P. falciparum luciferase reporter growth, 96 h; 6.9% of 320,000 active; Potency, µM (top dose mostly 28.7 µM), actives largely listed as inhibitors
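Luminescence readout: decreased luciferase signal marks inhibited growth of reporter-expressing P. falciparum in infected red cells (2% hematocrit, 0.05% parasitemia final), exposed to compound two generations (96 h, 37 C, 5% CO2).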
Pf growth 48h: P. falciparum growth inhibition at 48 hours (one generation). P. falciparum luciferase growth in erythrocytes, 48 h. Potency, µM (series often up to 28.7 µM), hits mostly inhibitors. 5.9% of 310,000 active
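Read-out is firefly luciferase luminescence from an integrated reporter in P. falciparum, so falling signal marks reduced parasite growth. Infected erythrocytes were at 2% hematocrit and 0.1% parasitemia (final) in Albumax-supplemented RPMI 1640.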
HCV inh: HCV inhibition | Huh7.5.1 HCVcc-Cre infection, luciferase reporter, 44 h | Potency, µM (highest dose often 41.8 µM), most hits filed as inhibitors | 3.4% of 340,000 active | AID 651820
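Infectious HCVcc-Cre (~0.5 moi) was added to cells just after compound, with cells seeded 4 h earlier at 1,000 per well. Luciferase activity after 44 h culture reported infection; substrate was incubated 15 min at room temperature before reading.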
HCMV antiviral: inhibitors of human cytomegalovirus; HFF cells, HCMV-luciferase reporter, 72 h; stronger effect = lower value; activity change, negative = inhibition, % at 57.5 µM; 4.5% of 410,000 active; in the data active = activity change below about -60%; inconclusive = no clear call, values can overlap the other calls; inactive = above about -39%
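Screen run at 2 compound doses on HFFs infected with reporter HCMV, MOI 1 PFU/cell. Luciferase activity from cell lysates at 72 h post infection gave inhibition relative to buffer-only and Salinomycin wells.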
Shiga toxin inh: inhibitors of Shiga toxin in Vero cells; inhibition, % at 38.7 µM; Vero cells, Shiga toxin protein synthesis inhibition reporter; 9.2% of 290,000 active; in the data active = inhibition mostly above about 28%, no sharp cut-off; inactive = mostly below about 43%
Of the large screens only hits and unclear results are named; the others gave an inactive call. Shown are actives, neighbours in structure and some others; about 21% of the full set was active somewhere. Unless noted, calls come from the whole dose curve; as a rule, active = well fitted inhibition curve with a large enough effect; inconclusive = small, poorly fitted or top-dose-only effect, or another doubt; inactive = no such curve, though single readings can be large or run the other way.

O=C(Cc1c(Cl)cccc1Cl)OCC(=O)N1CCN(C(=O)c2ccco2)CC1	none
CCOC(=O)c1c(C)nn(Cc2ccccc2)c1N	Pf growth 96h 5.2µM
COc1ccc(CCNC(=O)CCS(=O)(=O)c2ccc3c(c2)NC(=O)C(C)S3)cc1OC (stereo unspecified)	none
O=C(Nc1ccccc1F)c1ccccc1C(=O)Nc1ccccc1F	none (no result: CHX counter, Pf growth 96h, Pf growth 48h, Shiga toxin inh)
Cc1ccc(NC(=O)N2CCC(c3ccccc3)C2)cc1C (stereo unspecified)	CHX counter 53, Shiga toxin inh 101
COc1ccc(C=NNC(=O)CCCCC(=O)NN=Cc2ccc(OC)cc2)cc1	none (no result: CHX counter, Pf growth 96h, Pf growth 48h, Shiga toxin inh)
O=C(O)COCCN1CCN([C@@H](c2ccccc2)c2ccc(Cl)cc2)CC1	Pf growth 96h 4.1µM, Pf growth 48h inconclusive (no result: CHX counter, HCV inh, HCMV antiviral, Shiga toxin inh)
Cn1c2ccccc2c(=O)c2c(=O)n(C3CCCCC3)c(-c3cccs3)nc21	Pf growth 48h 6.57µM, HCV inh 10µM, HCMV antiviral inconclusive (no result: Pf growth 96h)
CC(C)N1C(=O)CCC1C(=O)NCc1cccs1 (stereo unspecified)	CHX counter 43
Clc1ccc(-c2nc(NCCCN3CCOCC3)c3ccccc3n2)cc1	Pf growth 96h inconclusive, Pf growth 48h inconclusive
N#Cc1ccccc1NC(=O)CN1CCOCC1	Pf growth 96h 11.7µM
O=C1CCCCC(=O)[C@H](O)C[C@H](c2ccccc2)O1	none (no result: CHX counter, Pf growth 96h, Pf growth 48h, HCV inh, Shiga toxin inh)
O=C(O)CNC(=O)c1ccc2c(c1)OCCO2	Pf growth 96h inconclusive
CC(C)c1ccccc1OCC(=O)N1CCCCCCC1	Pf growth 96h 4.1µM
Cc1cc(C)cc(OCc2cc(=O)n3cc(C)sc3n2)c1	none (no result: CHX counter, Pf growth 96h, Pf growth 48h, HCV inh, Shiga toxin inh)
CC(=O)c1ccc(N2CCN(c3ncnc4c3cnn4-c3cc(Cl)ccc3C)CC2)cc1	none (no result: CHX counter, Pf growth 96h, Pf growth 48h, HCV inh, Shiga toxin inh)
COc1ccc(S(=O)(=O)Oc2ccc3ccccc3c2)cc1	CHX counter 23, Pf growth 96h inconclusive, HCV inh inconclusive, Shiga toxin inh 23
Cc1cc(NS(=O)(=O)c2ccc(NC(=O)COc3ccccc3C(C)(C)C)cc2)no1	Pf growth 96h 10.4µM
CCCc1nc(SCc2ccccc2Cl)n[nH]1	CHX counter 24 (no result: Pf growth 48h)
O=C(Nc1cccc(NC(=O)c2ccc(Cl)cc2)n1)c1ccc(Cl)cc1	Pf growth 96h inconclusive
O=C(CN1CCN(CCN2C(=O)c3cccc4cccc(c34)C2=O)CC1)c1ccc(F)cc1	Pf growth 96h 1µM, Pf growth 48h 15µM, HCV inh 14µM
CCOC(=O)c1c(C)[nH]c(C(=O)OCc2ccc(F)cc2)c1C	CHX counter 50, HCV inh inconclusive, Shiga toxin inh 72
C[C@@H]1CN([C@@H](C)CO)C(=O)CCCn2cc(nn2)CO[C@H]1CN(C)C(=O)Nc1ccc(-c2cccs2)cc1	none (no result: CHX counter, Pf growth 96h, Pf growth 48h, HCV inh, Shiga toxin inh)
O=C1CSC2(C(=O)N(Cc3ccccc3F)c3ccccc32)N1c1cccc(C(F)(F)F)c1 (stereo unspecified)	none (no result: CHX counter, Pf growth 96h, Pf growth 48h, HCV inh, Shiga toxin inh)
CSc1ccccc1NC(=O)c1cc2ncc(Br)cn2n1	CHX counter 18.5, Shiga toxin inh 93.7
CCOC(=O)c1sc2nc3n(c(=O)c2c1C)CCC(C)CC3 (stereo unspecified)	HCV inh inconclusive (no result: Pf growth 48h)
Cn1cc(Cl)c(C(=O)OCC(=O)Nc2nc(-c3ccc(Br)cc3)cs2)n1	CHX counter 22, Shiga toxin inh 65
CCn1nc(-c2ccccc2)c(-c2ccccc2)c(C(=O)Nc2ccccc2C(N)=O)c1=O	none (no result: CHX counter, Pf growth 96h, Pf growth 48h, HCV inh, Shiga toxin inh)
O=C(NCCN1CCC(n2c(=O)[nH]c3ccccc32)CC1)c1ccc(Cl)cc1Cl	none (no result: CHX counter, Pf growth 96h, Pf growth 48h, HCV inh, Shiga toxin inh)
COC(=O)c1ccccc1NC(=S)NC(=O)c1ccccc1C	none (no result: HCV inh)
CN(C)S(=O)(=O)c1ccc(C(=O)Nc2ccc(S(=O)(=O)NC3=NCCCCC3)cc2)cc1	Pf growth 96h inconclusive (no result: Pf growth 48h)
CCc1nnc(NC(=O)CSc2nnnn2C)s1	none
CCOCCCn1c(=N)c(C(=O)NCc2ccc3c(c2)OCO3)cc2c(=O)n3cccc(C)c3nc21	Pf growth 48h 1µM, HCMV antiviral inconclusive
CCc1ccccc1NC(=O)Cn1c(=O)n(-c2ccc(C)c(C)c2)c(=O)c2oc3ccccc3c21	none (no result: CHX counter, Pf growth 96h, Pf growth 48h, HCV inh, Shiga toxin inh)
CCOc1cc(C(=O)Nc2cc(C)ccc2C)ccc1OCC(=O)N1CCCCC1	Pf growth 96h inconclusive, Pf growth 48h inconclusive, HCMV antiviral -71
Cc1ccc(C2(COC(=O)C(C)C)CO2)c(OC(=O)C(C)C)c1 (stereo unspecified)	CHX counter 10
COc1cc(/C=C(/C#N)c2nc3ccccc3c(=O)[nH]2)ccc1O	Pf growth 96h inconclusive
S=c1[nH]c2ccccc2[nH]1	none
Cc1cc(NC(=O)CC2CCCC2)n(-c2nc3ccccc3[nH]2)n1	Pf growth 96h 5.86µM, Pf growth 48h inconclusive, HCV inh inconclusive
CC(OC(=O)CN1C(=O)NC2(CCCC2)C1=O)c1ccc(F)cc1 (stereo unspecified)	none (no result: CHX counter, Shiga toxin inh)
CCOc1ccc(/C=C2\SC(=S)N(N3C(=O)C4CC4C3=O)C2=O)cc1 (stereo unspecified)	Pf growth 48h 4.15µM
N/C(=N\OC(=O)c1ccco1)c1cccc(Br)c1	CHX counter 40, Shiga toxin inh 154 (no result: Pf growth 96h)
Cc1ccnc(NC(c2cccnc2)c2ccc3cccnc3c2O)c1 (stereo unspecified)	Pf growth 48h inconclusive, HCV inh 3.98µM
CCCN1C(=O)S/C(=C/c2ccc(N3CCOCC3)o2)C1=O	CHX counter 47, HCV inh inconclusive, HCMV antiviral -79, Shiga toxin inh 66

Compound activity deposited in PubChem by National Center for Advancing Translational Sciences (NCATS).
